Source: PubChem BioAssay (NCATS)
Values joined by “and” are separate entries in the source; they are usually repeats but may differ in a detail not shown here. Identical values can stand only once. Records with an inconclusive call do not appear. Active and inactive are the calls of the source. Unless noted, calls follow the shape of the dose curve; as a rule, active = well fitted curve in the direction sought with a large enough effect; inconclusive = small, poorly fitted or top-dose-only effect, or another doubt; inactive = no such curve, though single readings can be large; an effect the other way counts as inactive or inconclusive.

Columns and labels:
[1] = qHTS to identify inhibitors of the type 1 interferon - major histocompatibility complex class I in skeletal muscle: primary screen against the NCATS Mechanism Interrogation Plate v5.0 (MIPE) Libary (AID 1347411); also: nearly all actives have a fitted effect of over 65% in size; also: potency is read from the fitted curve at half-maximal effect;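 as to activity change, negative = inhibition: plate controls were vehicle for no effect and reference inhibitor for full effect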
Outline: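 IFN-beta-driven (4 ng/ml) HLA-B-HiBit expression in CRISPR-tagged C25cl48 myoblasts; compounds 11-pt, 1:3, max 46 uM, 24 hr exposure; lytic NanoLuc complementation luminescence.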

[2] = Primary qHTS for inhibitors of nuclear receptor binding SET domain protein 2 (NSD2) in an isogenic RCH-ACV NSD2 p.E1099K mutant (9B) (AID 1645876); also: nearly all actives have a fitted effect of over 70% in size; also: potency is read from the fitted curve at half-maximal effect; as to activity change, negative = viability loss: % is scaled to controls: 0 for no effect and ±100 for the full control effect
[3] = Primary qHTS for inhibitors of nuclear receptor binding SET domain protein 2 (NSD2) in an RCH-ACV wild type WT cells (2C) (AID 1645877); also: nearly all actives have a fitted effect of over 70% in size; also: potency is read from the fitted curve at half-maximal effect; as to activity change, negative = cell killing: % is scaled to controls: 0 for no effect and ±100 for the full control effect
[4] = biological target: Phospholipid hydroperoxide glutathione peroxidase GPX4 (Homo sapiens) (UniProt P36969); test: Primary qHTS Assay for Inhibitors of Recombinant Selenoprotein Glutathione Peroxidase 4 (GPX4) (AID 1845192); conditions: outcome: dose series up to 50 µM unless noted; also: nearly all actives have a fitted effect of over 65% in size; as to activity change, negative = inhibition: series mostly up to about 50 µM; % is scaled to controls: 0 for no effect and ±100 for the full control effect
Sequence of Phospholipid hydroperoxide glutathione peroxidase GPX4 (Homo sapiens) (P36969 whole entry, looked up): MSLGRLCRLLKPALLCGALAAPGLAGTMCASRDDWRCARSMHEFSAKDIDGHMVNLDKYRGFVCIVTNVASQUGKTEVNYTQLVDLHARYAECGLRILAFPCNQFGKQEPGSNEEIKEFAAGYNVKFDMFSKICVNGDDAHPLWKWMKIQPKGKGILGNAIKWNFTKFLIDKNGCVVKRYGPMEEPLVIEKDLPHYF
Outline: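 NADPH consumption followed by fluorescence at 340/450 nm, t=0 and after 15 min at room temperature. Reaction started with cumene hydroperoxide (0.5 mM final) after 30 min compound–GPX4 preincubation; final 200 nM GPX4, 100 nM GR, 1 mM GSH, 0.5 mM NADPH.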

[5] = qHTS drug screen for cell cycle checkpoint inhibitors in PARPi-resistant BRCA-mutant ovarian cancer cell lines. (AID 1963452; calls by dose curve; also: potency is read from the fitted curve at half-maximal effect); conditions: PEO1/OlaR viability, CellTiter-Glo luminescence, 96 h; for Z-AUC: stronger effect = lower value
Outline: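 PEO1, PEO4 and PEO1/OlaR ovarian cancer cells, 600 per well, exposed 96 h at 37C to a dilution series. Viability read by CellTiter-Glo luminescence, normalized to DMSO and empty wells; activity summarized as Z-AUC.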

[6] = biological target: Glutathione peroxidase 1 (Homo sapiens) (UniProt P07203); test: Primary qHTS Assay for Inhibitors of Recombinant Selenoprotein Glutathione Peroxidase 1 (GPX1) (AID 1845191); also: nearly all actives have a fitted effect of over 65% in size
Sequence of Glutathione peroxidase 1 (Homo sapiens) (P07203 whole entry, looked up): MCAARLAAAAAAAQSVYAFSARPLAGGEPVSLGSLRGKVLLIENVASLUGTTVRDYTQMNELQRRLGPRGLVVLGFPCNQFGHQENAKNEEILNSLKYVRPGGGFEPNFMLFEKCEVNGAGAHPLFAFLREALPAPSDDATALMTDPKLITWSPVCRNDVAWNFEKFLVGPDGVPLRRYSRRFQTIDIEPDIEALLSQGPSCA
Outline: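 NADPH consumption tracked by fluorescence at 340/450 nm between t=0 and t=15 min, room temperature. Final mix: 10 nM GPX1, 100 nM glutathione reductase, 1 mM GSH, 0.5 mM NADPH, 0.5 mM cumene hydroperoxide, 0.01% BSA; 30 min compound–enzyme preincubation.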

[7] = qHTS Assay for Identifying Gametocytocidal Compounds (AID 743244);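 also: % is scaled to controls: 0 for no effect and ±100 for the full control effect; actives lower the fluorescent signal which means gametocytes are killed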; conditions: P. falciparum 3D7 stage III-V gametocytes, alamarBlue, 72 h; stronger effect = lower value
Outline: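 Late gametocytes (III–V), P. falciparum 3D7; 72 h drug, then 24 h alamarBlue; resazurin reduction read by fluorescence.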

[8] = biological target: Luciferin 4-monooxygenase (Photinus pyralis) (UniProt P08659); test: Biochemical firefly luciferase enzyme assay for NPC (AID 624030);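 also: purified P. pyralis luciferase at 10 nM with luciferin and ATP substrate; series mostly up to about 59 µM; 0% = DMSO and -100% = full luciferase inhibition by PTC124 control; nearly all actives have a fitted effect of over 70% in size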
Sequence of Luciferin 4-monooxygenase (Photinus pyralis) (P08659 whole entry, looked up): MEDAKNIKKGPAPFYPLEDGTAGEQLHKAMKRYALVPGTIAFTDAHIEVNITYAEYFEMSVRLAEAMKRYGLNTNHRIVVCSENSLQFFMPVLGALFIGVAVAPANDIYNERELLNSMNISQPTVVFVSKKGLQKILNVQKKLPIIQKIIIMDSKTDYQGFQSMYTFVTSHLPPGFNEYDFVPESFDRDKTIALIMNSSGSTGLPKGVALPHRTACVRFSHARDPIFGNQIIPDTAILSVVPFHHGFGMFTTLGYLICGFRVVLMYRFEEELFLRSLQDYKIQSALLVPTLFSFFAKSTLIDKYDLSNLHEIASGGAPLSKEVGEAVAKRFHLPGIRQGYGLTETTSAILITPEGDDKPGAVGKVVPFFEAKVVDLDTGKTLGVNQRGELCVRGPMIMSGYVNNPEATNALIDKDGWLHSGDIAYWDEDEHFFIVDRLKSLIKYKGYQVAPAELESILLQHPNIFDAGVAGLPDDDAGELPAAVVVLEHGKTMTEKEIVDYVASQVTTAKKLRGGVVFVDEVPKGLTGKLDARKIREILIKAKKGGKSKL
Outline: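 Direct inhibition of firefly luciferase enzyme (10 nM final, 50 mM Tris Acetate) assessed by luminescence within 5 minutes. Percent activity scaled between DMSO and PTC124 positive control, with concentration-effect curves classified by fit quality and response.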

[9] = measured here: PEO1 parental Z-AUC

With `Cc1c(NC(=O)c2cc(C(N)=O)nc3cc(F)ccc23)c(C(F)(F)F)nn1Cc1ccc(C(C)(C)C)cc1` the Potency [1] was “inactive”, the Potency [2] was “inactive” and the Potency [3] was “inactive”. For the same compound, the Potency [4] was “inactive”, the Z-AUC [5] was -0.453 (inactive) and the Z-AUC [5, 9] was -0.106. It also gave a Z-AUC ([5]; measured here: PEO4 Z-AUC) of 0.0379.

With `COc1ccc([C@@H](O)[C@@H](C)Oc2ccc([C@H]3O[C@H](c4ccc(O[C@H](C)[C@H](O)c5ccc(OC)c(OC)c5)c(OC)c4)[C@H](C)[C@H]3C)cc2OC)cc1OC` the Potency [1] was “inactive”, the Potency [2] was 5250 nM (active) and the Potency [3] was 5250 nM (active). The Potency [6] was “inactive”, the Z-AUC [5] was -1.98 (inactive) and the Z-AUC [5, 9] was -3.67. It also gave a Z-AUC ([5]; measured here: PEO4 Z-AUC) of -2.38.

For `CC(C)(NS(=O)(=O)c1ccc2c(Cl)cnc(N=C(N)N)c2c1)C(=O)O`, the Potency [1] was “inactive”, the Potency [2] was “inactive” and the Potency [3] was “inactive”. The Z-AUC [5] was -0.917 (inactive), the Z-AUC [5, 9] was 0.762 and the Z-AUC ([5]; measured here: PEO4 Z-AUC) was 0.0928.

With `CCN(CC)CCNc1ccc(C)c2sc3ccccc3c(=O)c12` the Potency [1] was 26200 nM (active), the Potency [2] was 5900 nM (active) and the Potency [3] was 5250 nM (active). The Potency [6] was “inactive”, the Z-AUC [5] was -1.21 (inactive) and the Z-AUC [5, 9] was -0.605. For the same compound, the Z-AUC ([5]; measured here: PEO4 Z-AUC) was -0.562.

For `N=C1S/C(=C\c2ccc(-c3ccc4c(c3)C(=O)NC4=O)o2)C(=O)N1c1ccc(Br)cc1`, the Potency [1] was “inactive”, the Potency [2] was “inactive” and the Potency [3] was “inactive”. For the same compound, the Z-AUC [5] was 0.761 (inactive), the Z-AUC [5, 9] was 0.782 and the Z-AUC ([5]; measured here: PEO4 Z-AUC) was 0.462.

With `Cn1ncc(NC(=O)c2nc(-c3c(F)cccc3F)sc2N)c1N1CC[C@@H](N)[C@H](F)CC1` the Potency [1] was “inactive”, the Potency [2] was “inactive” and the Potency [3] was “inactive”. For the same compound, the Potency [4] was “inactive”, the Z-AUC [5] was 0.883 (inactive) and the Z-AUC [5, 9] was 0.956. It also gave a Z-AUC ([5]; measured here: PEO4 Z-AUC) of 0.537.

For `CC1(C(=O)O)CCC2(C)CCC3(C)C(=CC(=O)C4C5(C)CCC(OC6OC(C(=O)O)C(O)C(O)C6OC6OC(C(=O)O)C(O)C(O)C6O)C(C)(C)C5CCC43C)C2C1` (stereo unspecified), the Potency [1] was “inactive”, the Potency [2] was “inactive” and the Potency [3] was “inactive”. The Potency [4] was “inactive”, the Z-AUC [5] was -0.447 (inactive) and the Z-AUC [5, 9] was 1.94. It also gave a Z-AUC ([5]; measured here: PEO4 Z-AUC) of 1.74.

With `C[C@]12CCC3=C4CCC(=O)C=C4CC[C@H]3[C@@H]1CC[C@@]2(O)CC#N` the Potency [1] was “inactive”, the Potency [2] was “inactive” and the Potency [3] was “inactive”. The Potency [4] was “inactive”, the Z-AUC [5] was 1.33 (inactive) and the Z-AUC [5, 9] was 1.75. It also gave a Z-AUC ([5]; measured here: PEO4 Z-AUC) of 1.39.

In the case of `CC(C)(O)CS(=O)(=O)Nc1ccc2c(c1)CCN(C(=O)COc1cccnc1)C2`, the Potency [1] is reported as “inactive”, the Potency [2] is reported as 37.2 nM (active) and the Potency [3] is reported as 33.2 nM (active). The Potency [4] was “inactive”, the Z-AUC [5] was -2.38 (inactive) and the Z-AUC [5, 9] was -2.73. It also gave a Z-AUC ([5]; measured here: PEO4 Z-AUC) of -2.65.

With `COCCNc1cc(NC(=O)N2CCCc3cc(CN4CCN(C)CC4=O)c(C=O)nc32)ncc1C#N` the activity change, negative = inhibition [1] was -1.84% [at 8.44 µM] (inactive), the activity change, negative = viability loss [2] was 3.8% [at 9.23 µM] (inactive) and the activity change, negative = cell killing [3] was 2.96% [at 9.23 µM] (inactive). For the same compound, the outcome [6] was “inactive [at 9.52 µM]”, the Z-AUC [5] was 0.715 (inactive) and the Z-AUC [5, 9] was 0.498. It also gave a Z-AUC ([5]; measured here: PEO4 Z-AUC) of 0.787.

For `O=C(Nc1cnn2ccc(N3CCC[C@@H]3c3cc(F)ccc3F)nc12)N1CC[C@H](O)C1`, the Potency [1] was “inactive”, the Potency [2] was “inactive” and the Potency [3] was “inactive”. For the same compound, the Potency [4] was “inactive”, the Z-AUC [5] was 1.28 (inactive) and the Z-AUC [5, 9] was 1.7. It also gave a Z-AUC ([5]; measured here: PEO4 Z-AUC) of 1.78.

With `CO[C@H]1/C=C/O[C@@]2(C)Oc3c(C)c(O)c4c(O)c(c5c(nc6cc(C)ccn65)c4c3C2=O)NC(=O)/C(C)=C\C=C\[C@H](C)[C@H](O)[C@@H](C)[C@@H](O)[C@@H](C)[C@H](OC(C)=O)[C@@H]1C` the Potency [1] was “inactive”, the Potency [2] was 20900 nM (active) and the Potency [3] was 23500 nM (active). For the same compound, the Potency [6] was “inactive”, the Z-AUC [5] was -0.712 (inactive) and the Z-AUC [5, 9] was -1.19. For the same compound, the Z-AUC ([5]; measured here: PEO4 Z-AUC) was -1.09.

For `CCn1c(=O)c(-c2ccc(-c3cncc(C)n3)cc2Cl)cc2cnc(NCCC3CCN(C)CC3)nc21`, the activity change, negative = inhibition [1] was -29.5% [at 5.1 µM] (inactive), the Potency [2] was 1180 nM (active) and the Potency [3] was 1320 nM (active). For the same compound, the outcome [6] was “inactive [at 4.49 µM]”, the Z-AUC [5] was 1.53 (inactive) and the Z-AUC [5, 9] was 0.823. It also gave a Z-AUC ([5]; measured here: PEO4 Z-AUC) of 1.06.

With `O=C(/C=C\n1cnc(-c2cc(C(F)(F)F)cc(C(F)(F)F)c2)n1)NNc1ccccn1` the Potency [1] was 2340 nM (active), the Potency [2] was 3720 nM (active) and the Potency [3] was 3320 nM (active). The Potency [6] was “inactive”, the Z-AUC [5] was -0.821 (inactive) and the Z-AUC [5, 9] was -1.43. For the same compound, the Z-AUC ([5]; measured here: PEO4 Z-AUC) was -1.79.

With `COc1ccc2[nH]c3c(c2c1)CCN[C@]31CS[C@@H]2c3c(OC(C)=O)c(C)c4c(c3[C@H](COC1=O)N1[C@@H]2[C@H]2c3c(cc(C)c(OC)c3O)C[C@@H]([C@@H]1O)N2C)OCO4` the Potency [1] was 53.5 nM (active), the Potency [2] was 1.7 nM (active) and the Potency [3] was 1.7 nM (active). The activity change, negative = inhibition [4] was -15.3% [at 9.73 µM] (inactive), the Potency [5] was 31.7 nM (active) and the Z-AUC [5, 9] was -2.79. The Z-AUC ([5]; measured here: PEO4 Z-AUC) was -2.86.

With `O=C1NC(=O)[C@@H](c2cn3c4c(cccc24)CCC3)[C@@H]1c1c[nH]c2ccccc12` the Potency [1] was “inactive”, the Potency [2] was 1320 nM (active) and the Potency [3] was 1050 nM (active). For the same compound, the Potency [4] was “inactive”, the Z-AUC [5] was 0.925 (inactive) and the Z-AUC [5, 9] was 0.797. It also gave a Z-AUC ([5]; measured here: PEO4 Z-AUC) of 0.765.

In the case of `Cn1c(-c2ccccc2C(F)(F)F)nnc1C12CCC(c3noc(C4CC(F)(F)C4)n3)(CC1)CC2`, the Potency [1] is reported as “inactive”, the Potency [2] is reported as “inactive” and the Potency [6] is reported as “inactive”. The Potency [4] was “inactive”, the Z-AUC [5] was 1.42 (inactive) and the Z-AUC [5, 9] was 1.05. For the same compound, the Z-AUC ([5]; measured here: PEO4 Z-AUC) was 1.41.

In the case of `CN1[C@@H]2CCC[C@H]1CC(NC(=O)c1nn(C)c3ccccc13)C2` (stereo partly specified), the max response [7] is reported as 3.13% (inactive), the Potency [1] is reported as “inactive” and the Potency [2] is reported as “inactive”. For the same compound, the Potency [3] was “inactive”.

In the case of `O=C(O)/C(S)=C/c1ccc(I)cc1`, the Potency [1] is reported as “inactive”, the Potency [2] is reported as “inactive” and the Potency [6] is reported as “inactive”. The Z-AUC [5] was 0.452 (inactive), the Z-AUC [5, 9] was 0.731 and the Z-AUC ([5]; measured here: PEO4 Z-AUC) was 0.789.

For `COc1cc(C(=O)NC(N)=Nc2ccc(C)c(NC(=O)c3ccc(-c4ccccc4)cc3)c2)cc(OC)c1OC`, the Potency [1] was “inactive”, the Potency [2] was 13200 nM (active) and the Potency [6] was “inactive”. For the same compound, the Potency [4] was “inactive”, the Z-AUC [5] was 0.647 (inactive) and the Z-AUC [5, 9] was 0.261. It also gave a Z-AUC ([5]; measured here: PEO4 Z-AUC) of 0.136.

With `Nc1nc(F)nc2c1ncn2[C@@H]1O[C@H](COP(=O)(O)O)[C@@H](O)[C@@H]1O` the Potency [8] was “inactive”, the Potency [1] was “inactive” and the Potency [2] was 1860 nM (active). For the same compound, the Potency [6] was “inactive”, the Z-AUC [5] was -1.15 (inactive) and -1.44 (inactive) and the Z-AUC [5, 9] was -1.36 and -1.18. For the same compound, the Z-AUC ([5]; measured here: PEO4 Z-AUC) was -0.49 and -0.861.

With `O=C(O)CNC(=O)c1nc(Cl)c2ccccc2c1O` the Potency [1] was “inactive”, the Potency [2] was “inactive” and the Z-AUC [5] was -0.321 (inactive). The Z-AUC [5, 9] was -0.207 and the Z-AUC ([5]; measured here: PEO4 Z-AUC) was -0.202.
